Laboratory results as given in ChEMBL document CHEMBL1961873, “Compounds: GSK PKIS; Assays: Nanosyn kinase panel” (2012).

Experiments:
[1] = target: Calcium/calmodulin-dependent protein kinase type II subunit alpha (Homo sapiens) (UniProt Q9UQM7); conditions: at 1 µM;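 further: reported value is a mean percent inhibition of CAMK2A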
[2] = target: Calcium/calmodulin-dependent protein kinase type II subunit delta (Homo sapiens) (UniProt Q13557); conditions: at 0.1 µM
[3] = target: Calcium/calmodulin-dependent protein kinase type II subunit delta (Homo sapiens) (UniProt Q13557); conditions: at 1 µM
[4] = target: T1, Calcium/calmodulin-dependent protein kinase type IV (Homo sapiens) (UniProt Q16566); conditions: at 0.1 µM
T1 sequence (whole entry): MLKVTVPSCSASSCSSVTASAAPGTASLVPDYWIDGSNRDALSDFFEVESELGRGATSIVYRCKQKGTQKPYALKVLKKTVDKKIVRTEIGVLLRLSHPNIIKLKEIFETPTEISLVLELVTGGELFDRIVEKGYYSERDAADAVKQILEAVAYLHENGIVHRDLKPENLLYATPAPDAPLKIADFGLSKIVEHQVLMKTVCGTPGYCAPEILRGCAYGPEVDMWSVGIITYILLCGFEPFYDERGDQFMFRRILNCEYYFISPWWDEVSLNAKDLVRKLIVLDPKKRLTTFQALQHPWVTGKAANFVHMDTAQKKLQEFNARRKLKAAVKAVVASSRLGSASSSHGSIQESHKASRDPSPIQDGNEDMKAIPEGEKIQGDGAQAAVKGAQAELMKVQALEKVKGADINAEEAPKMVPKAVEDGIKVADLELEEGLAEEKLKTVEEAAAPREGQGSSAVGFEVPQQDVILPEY

[5] = target: T1, Calcium/calmodulin-dependent protein kinase type IV (Homo sapiens); conditions: at 1 µM
[6] = target: T2, Serine/threonine-protein kinase Chk1 (Homo sapiens) (UniProt O14757); conditions: at 0.1 µM
T2 sequence (whole entry): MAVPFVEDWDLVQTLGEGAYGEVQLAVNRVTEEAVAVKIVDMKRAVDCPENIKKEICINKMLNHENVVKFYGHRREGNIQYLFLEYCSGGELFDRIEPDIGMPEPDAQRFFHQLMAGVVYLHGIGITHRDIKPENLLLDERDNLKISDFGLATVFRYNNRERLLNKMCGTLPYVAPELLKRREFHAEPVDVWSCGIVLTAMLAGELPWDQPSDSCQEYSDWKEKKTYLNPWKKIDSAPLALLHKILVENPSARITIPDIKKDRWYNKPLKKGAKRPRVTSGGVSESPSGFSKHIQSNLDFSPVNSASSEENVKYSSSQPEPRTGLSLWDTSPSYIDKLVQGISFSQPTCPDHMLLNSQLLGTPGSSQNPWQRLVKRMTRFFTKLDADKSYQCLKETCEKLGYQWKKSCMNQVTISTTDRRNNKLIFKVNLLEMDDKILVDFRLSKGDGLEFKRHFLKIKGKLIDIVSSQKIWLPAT

[7] = target: T2, Serine/threonine-protein kinase Chk1 (Homo sapiens); conditions: at 1 µM
[8] = target: Serine/threonine-protein kinase Chk2 (Homo sapiens) (UniProt O96017); conditions: at 0.1 µM
[9] = target: Serine/threonine-protein kinase Chk2 (Homo sapiens) (UniProt O96017); conditions: at 1 µM
[10] = target: Death-associated protein kinase 1 (Homo sapiens) (UniProt P53355); conditions: at 0.1 µM
[11] = target: Death-associated protein kinase 1 (Homo sapiens) (UniProt P53355); conditions: at 1 µM
[12] = target: T3, Serine/threonine-protein kinase DCLK2 (Homo sapiens) (UniProt Q8N568); conditions: at 0.1 µM
T3 sequence (whole entry): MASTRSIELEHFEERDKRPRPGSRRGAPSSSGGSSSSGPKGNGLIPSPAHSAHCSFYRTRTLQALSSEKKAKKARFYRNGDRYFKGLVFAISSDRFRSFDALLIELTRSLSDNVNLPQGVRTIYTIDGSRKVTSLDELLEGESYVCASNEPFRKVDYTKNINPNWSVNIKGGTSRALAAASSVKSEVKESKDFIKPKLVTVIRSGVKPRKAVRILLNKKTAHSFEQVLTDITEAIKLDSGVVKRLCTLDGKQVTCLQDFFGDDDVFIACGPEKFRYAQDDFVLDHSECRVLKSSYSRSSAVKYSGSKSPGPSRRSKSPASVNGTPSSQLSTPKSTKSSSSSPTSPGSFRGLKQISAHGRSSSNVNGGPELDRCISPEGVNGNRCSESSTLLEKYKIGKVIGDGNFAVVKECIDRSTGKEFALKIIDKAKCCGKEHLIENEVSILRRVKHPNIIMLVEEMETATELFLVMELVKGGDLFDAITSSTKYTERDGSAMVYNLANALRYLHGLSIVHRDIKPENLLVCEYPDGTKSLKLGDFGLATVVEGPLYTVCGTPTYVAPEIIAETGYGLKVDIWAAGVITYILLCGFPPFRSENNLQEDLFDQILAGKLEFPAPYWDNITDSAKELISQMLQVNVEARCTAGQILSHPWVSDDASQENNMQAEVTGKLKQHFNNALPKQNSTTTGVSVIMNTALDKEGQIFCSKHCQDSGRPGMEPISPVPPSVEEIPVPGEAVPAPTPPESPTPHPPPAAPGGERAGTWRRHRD

[13] = target: T3, Serine/threonine-protein kinase DCLK2 (Homo sapiens); conditions: at 1 µM
[14] = target: MAP kinase-activated protein kinase 2 (Homo sapiens) (UniProt P49137); conditions: at 0.1 µM
[15] = target: MAP kinase-activated protein kinase 2 (Homo sapiens) (UniProt P49137); conditions: at 1 µM
[16] = target: MAP kinase-activated protein kinase 3 (Homo sapiens) (UniProt Q16644); conditions: at 0.1 µM
[17] = target: MAP kinase-activated protein kinase 3 (Homo sapiens) (UniProt Q16644); conditions: at 1 µM
[18] = target: Serine/threonine-protein kinase MARK1 (Homo sapiens) (UniProt Q9P0L2); conditions: at 0.1 µM
[19] = target: Serine/threonine-protein kinase MARK1 (Homo sapiens) (UniProt Q9P0L2); conditions: at 1 µM
[20] = target: MAP/microtubule affinity-regulating kinase 3 (Homo sapiens) (UniProt P27448); conditions: at 0.1 µM;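 further: mean percent inhibition of MARK3 kinase activity, measured within the GSK PKIS screening panel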

Serine/threonine-protein kinase MARK1 (Homo sapiens), sequence (Q9P0L2 whole entry, looked up): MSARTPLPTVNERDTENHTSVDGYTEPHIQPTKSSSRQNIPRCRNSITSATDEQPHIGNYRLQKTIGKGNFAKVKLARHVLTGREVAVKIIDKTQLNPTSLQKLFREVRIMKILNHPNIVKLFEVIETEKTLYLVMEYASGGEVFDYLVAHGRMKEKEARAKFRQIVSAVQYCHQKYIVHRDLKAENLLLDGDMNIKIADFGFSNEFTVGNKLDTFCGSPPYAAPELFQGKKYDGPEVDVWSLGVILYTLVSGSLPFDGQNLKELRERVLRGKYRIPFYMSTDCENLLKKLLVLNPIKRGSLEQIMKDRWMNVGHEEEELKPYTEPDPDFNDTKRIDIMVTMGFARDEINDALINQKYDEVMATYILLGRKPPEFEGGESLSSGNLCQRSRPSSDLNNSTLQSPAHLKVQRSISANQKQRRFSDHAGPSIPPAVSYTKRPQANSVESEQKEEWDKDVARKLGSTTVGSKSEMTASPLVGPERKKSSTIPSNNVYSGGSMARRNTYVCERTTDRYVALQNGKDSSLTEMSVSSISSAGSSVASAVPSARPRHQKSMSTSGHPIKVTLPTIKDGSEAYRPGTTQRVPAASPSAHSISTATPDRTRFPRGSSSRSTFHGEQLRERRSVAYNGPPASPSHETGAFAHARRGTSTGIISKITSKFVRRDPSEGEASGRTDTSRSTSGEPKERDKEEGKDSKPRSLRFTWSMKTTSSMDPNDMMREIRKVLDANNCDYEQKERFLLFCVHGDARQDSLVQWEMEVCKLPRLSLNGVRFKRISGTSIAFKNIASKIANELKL
Death-associated protein kinase 1 (Homo sapiens), sequence (P53355 whole entry, looked up): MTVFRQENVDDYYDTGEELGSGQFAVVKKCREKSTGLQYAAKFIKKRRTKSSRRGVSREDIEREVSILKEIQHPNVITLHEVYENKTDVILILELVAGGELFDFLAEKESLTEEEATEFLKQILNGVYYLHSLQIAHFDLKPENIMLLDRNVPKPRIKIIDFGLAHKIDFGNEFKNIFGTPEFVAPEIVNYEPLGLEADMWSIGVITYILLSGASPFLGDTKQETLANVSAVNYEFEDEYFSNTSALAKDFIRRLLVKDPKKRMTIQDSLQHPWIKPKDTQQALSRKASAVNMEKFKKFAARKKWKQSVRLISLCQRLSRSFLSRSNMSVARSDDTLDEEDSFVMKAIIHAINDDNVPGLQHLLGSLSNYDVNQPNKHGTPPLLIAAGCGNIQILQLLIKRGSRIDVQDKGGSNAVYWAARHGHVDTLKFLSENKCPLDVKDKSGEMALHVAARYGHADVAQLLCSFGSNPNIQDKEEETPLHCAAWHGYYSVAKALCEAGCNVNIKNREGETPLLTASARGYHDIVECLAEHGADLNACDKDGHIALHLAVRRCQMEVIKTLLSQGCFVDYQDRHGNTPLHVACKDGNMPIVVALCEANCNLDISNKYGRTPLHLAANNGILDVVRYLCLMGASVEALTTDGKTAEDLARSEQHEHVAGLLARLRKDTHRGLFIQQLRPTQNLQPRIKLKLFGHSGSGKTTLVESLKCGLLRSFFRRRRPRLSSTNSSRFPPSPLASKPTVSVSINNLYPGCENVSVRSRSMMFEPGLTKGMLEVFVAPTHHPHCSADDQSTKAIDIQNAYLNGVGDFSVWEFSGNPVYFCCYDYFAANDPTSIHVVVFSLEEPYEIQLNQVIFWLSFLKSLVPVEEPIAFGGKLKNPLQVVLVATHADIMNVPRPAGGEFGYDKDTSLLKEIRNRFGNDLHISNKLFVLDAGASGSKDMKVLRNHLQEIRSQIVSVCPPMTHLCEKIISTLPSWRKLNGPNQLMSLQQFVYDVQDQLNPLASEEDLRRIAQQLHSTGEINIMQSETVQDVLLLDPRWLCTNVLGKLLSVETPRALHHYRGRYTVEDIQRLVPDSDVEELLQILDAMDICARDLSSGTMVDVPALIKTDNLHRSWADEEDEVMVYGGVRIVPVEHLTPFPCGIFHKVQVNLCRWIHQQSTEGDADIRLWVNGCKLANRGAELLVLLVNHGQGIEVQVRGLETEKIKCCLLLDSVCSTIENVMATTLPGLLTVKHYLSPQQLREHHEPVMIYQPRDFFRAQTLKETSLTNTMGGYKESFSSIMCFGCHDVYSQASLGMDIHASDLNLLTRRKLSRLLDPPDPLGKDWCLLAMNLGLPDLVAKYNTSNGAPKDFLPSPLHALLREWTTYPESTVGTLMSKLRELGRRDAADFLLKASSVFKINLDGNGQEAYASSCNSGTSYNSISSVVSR
Serine/threonine-protein kinase Chk2 (Homo sapiens), sequence (O96017 whole entry): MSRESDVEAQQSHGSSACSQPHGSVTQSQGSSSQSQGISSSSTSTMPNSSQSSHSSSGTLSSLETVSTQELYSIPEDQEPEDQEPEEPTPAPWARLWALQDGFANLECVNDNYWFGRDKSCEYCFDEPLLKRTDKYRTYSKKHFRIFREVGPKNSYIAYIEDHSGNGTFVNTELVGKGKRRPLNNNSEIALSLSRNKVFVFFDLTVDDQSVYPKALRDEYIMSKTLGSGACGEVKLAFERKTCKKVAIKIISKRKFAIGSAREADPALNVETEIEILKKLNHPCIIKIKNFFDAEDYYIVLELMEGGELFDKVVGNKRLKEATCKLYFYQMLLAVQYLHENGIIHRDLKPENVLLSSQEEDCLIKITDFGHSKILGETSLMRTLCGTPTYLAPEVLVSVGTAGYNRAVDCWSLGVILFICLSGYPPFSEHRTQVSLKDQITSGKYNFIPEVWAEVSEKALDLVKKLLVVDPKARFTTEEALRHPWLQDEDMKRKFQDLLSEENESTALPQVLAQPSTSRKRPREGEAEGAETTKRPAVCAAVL
Calcium/calmodulin-dependent protein kinase type II subunit delta (Homo sapiens), sequence (Q13557 whole entry): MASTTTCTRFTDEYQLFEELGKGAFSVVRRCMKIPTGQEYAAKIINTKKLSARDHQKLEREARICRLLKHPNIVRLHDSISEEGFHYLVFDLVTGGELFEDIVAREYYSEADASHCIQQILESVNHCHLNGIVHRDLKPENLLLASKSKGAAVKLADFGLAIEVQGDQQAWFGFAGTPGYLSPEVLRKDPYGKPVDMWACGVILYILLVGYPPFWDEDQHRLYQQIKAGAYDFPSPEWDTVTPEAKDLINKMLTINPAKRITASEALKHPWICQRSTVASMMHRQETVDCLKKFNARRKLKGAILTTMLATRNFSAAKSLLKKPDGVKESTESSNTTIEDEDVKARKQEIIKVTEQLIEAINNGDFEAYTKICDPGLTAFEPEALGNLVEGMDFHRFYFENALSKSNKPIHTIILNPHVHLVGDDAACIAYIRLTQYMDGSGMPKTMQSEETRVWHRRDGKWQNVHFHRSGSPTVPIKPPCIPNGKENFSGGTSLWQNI
MAP kinase-activated protein kinase 2 (Homo sapiens), sequence (P49137 whole entry, looked up): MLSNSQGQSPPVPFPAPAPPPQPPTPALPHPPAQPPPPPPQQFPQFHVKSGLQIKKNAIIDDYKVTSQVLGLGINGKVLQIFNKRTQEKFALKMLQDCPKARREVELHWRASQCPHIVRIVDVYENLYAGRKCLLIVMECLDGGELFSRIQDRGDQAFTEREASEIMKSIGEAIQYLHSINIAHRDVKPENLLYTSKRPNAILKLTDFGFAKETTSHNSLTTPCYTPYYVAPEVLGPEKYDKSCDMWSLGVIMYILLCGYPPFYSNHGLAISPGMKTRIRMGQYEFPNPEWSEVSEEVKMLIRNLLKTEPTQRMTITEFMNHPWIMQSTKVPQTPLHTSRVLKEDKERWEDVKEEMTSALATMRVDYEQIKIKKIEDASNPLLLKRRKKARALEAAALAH
MAP kinase-activated protein kinase 3 (Homo sapiens), sequence (Q16644 whole entry, looked up): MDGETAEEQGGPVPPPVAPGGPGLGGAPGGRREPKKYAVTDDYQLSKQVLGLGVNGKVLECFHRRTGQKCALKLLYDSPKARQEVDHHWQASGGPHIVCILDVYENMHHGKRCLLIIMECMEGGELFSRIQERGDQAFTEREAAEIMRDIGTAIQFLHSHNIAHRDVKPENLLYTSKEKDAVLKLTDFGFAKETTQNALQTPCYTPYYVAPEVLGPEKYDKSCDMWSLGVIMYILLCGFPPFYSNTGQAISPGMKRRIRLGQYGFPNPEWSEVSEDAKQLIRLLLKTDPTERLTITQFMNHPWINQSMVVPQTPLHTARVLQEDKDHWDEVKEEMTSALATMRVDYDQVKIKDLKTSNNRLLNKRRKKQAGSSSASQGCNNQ
Calcium/calmodulin-dependent protein kinase type II subunit alpha (Homo sapiens), sequence (Q9UQM7 whole entry): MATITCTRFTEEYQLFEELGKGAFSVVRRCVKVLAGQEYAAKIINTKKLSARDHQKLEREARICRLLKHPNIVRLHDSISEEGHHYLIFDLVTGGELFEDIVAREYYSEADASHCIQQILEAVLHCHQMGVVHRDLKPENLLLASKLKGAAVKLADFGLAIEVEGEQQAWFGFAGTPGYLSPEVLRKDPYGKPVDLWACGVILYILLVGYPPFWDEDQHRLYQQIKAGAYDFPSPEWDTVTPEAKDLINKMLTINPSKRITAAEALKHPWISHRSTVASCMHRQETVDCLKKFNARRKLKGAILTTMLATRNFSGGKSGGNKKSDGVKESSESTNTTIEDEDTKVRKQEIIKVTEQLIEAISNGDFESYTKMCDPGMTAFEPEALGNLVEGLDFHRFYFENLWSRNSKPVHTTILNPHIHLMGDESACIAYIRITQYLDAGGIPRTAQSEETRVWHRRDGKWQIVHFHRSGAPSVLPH

Compound | inhibition [1] | inhibition [2] | inhibition [3] | inhibition [4] | inhibition [5] | inhibition [6] | inhibition [7] | inhibition [8] | inhibition [9] | inhibition [10] | inhibition [11] | inhibition [12] | inhibition [13] | inhibition [14] | inhibition [15] | inhibition [16] | inhibition [17] | inhibition [18] | inhibition [19] | inhibition [20]
O=C(Nc1n[nH]c2nc(-c3ccco3)ccc12)C1CC1 | 1.36% | 2.25% | 2.34% | 2.75% | 3.02% | 1.37% | 8.39% | 4.66% | 6.05% | 7.38% | 8.47% | -5.65% | -0.3% | 3.08% | 2.89% | 7.07% | 7.18% | -0.31% | 0.25% | 3.27%
c1ccc(-c2n[nH]cc2-c2ccnc(-c3ccc(OCCN4CCOCC4)cc3)c2)nc1 | 0.85% | -1.29% | -0.13% | -0.9% | 0.4% | 1.01% | -1.98% | 3.21% | 2.24% | 1% | 1.17% | 4.23% | 4.29% | 0.95% | 0.98% | 0.91% | 8% | 4.58% | 4.86% | 7.18%
CCC(=O)Nc1ccc(C)c(-c2ccc(C(=O)NCC3CC3)cc2)c1 | 1.21% | 2.68% | 4.75% | -0.67% | 2.05% | 0.06% | -0.8% | 3.52% | 5.57% | -0.61% | -3.18% | -0.58% | 0.48% | 0.77% | 1.21% | 6.24% | 20.1% | 0.75% | 1.92% | -0.99%
NCc1ccc(-n2c(-c3nonc3N)nc3cnccc32)cc1 | 7.05% | 6.42% | 15.2% | -0.16% | 4.15% | 8.32% | 12.3% | 2.9% | 6.29% | 7.02% | 9.98% | -0.49% | 2.47% | 1.78% | 1.8% | 4.33% | 4.65% | 6.36% | 23.2% | 5.76%
CCN(CC)Cc1ccc(Nc2nccc(-c3cnn4ncccc34)n2)cc1 | 4.21% | 3.84% | 14.3% | -0.37% | 0.34% | 1.29% | 11.6% | 2.5% | 7.56% | 2.68% | 1.28% | -4.15% | 1.64% | 0.69% | 2.01% | 2.61% | 3.32% | 4.03% | 20.9% | 4.34%
CN(C)CCCNc1nccc(-c2c(-c3ccc(F)cc3)nn3cc(C(F)(F)F)ccc23)n1 | 4.26% | 3.65% | 4.37% | 1.43% | 2.27% | -3.07% | 1.13% | 0.82% | 0.61% | 0.55% | 0.77% | -2.25% | -1.62% | -0.13% | 0.05% | 8.23% | 22.7% | 3.37% | 1.8% | 3.54%
COc1cc2ncn(-c3cc(OCc4cccs4)c(C(N)=O)s3)c2cc1OC | 1.67% | 0.52% | 2.97% | -3.4% | -4.06% | 1.35% | 3.75% | 2.01% | 5.81% | 0.06% | -2.56% | -9.99% | -0.46% | 0.78% | 1.78% | 1.75% | 2.97% | 2.63% | 15.8% | 3.86%
CS(=O)(=O)CCNCc1cc(-c2cc3c(Nc4ccc(OCc5cccc(F)c5)c(Cl)c4)ncnc3s2)cs1 | 3.15% | 4.55% | 7.4% | -2.05% | 2.64% | 1.14% | 4.23% | 4.96% | 11.2% | 2.74% | -0.04% | 0.09% | 1.12% | 2.75% | 3.42% | 3.37% | 4.64% | -0.03% | 3.02% | 0.84%
NS(=O)(=O)c1ccc(Nc2cc(-c3ccc(O)c(F)c3)n[nH]2)cc1 | -4.72% | -3.72% | 1.69% | 0.82% | 0.53% | -5.01% | 8.18% | -1.68% | 3.93% | -2.1% | -3.49% | 2.54% | -2.22% | -1.97% | -1.79% | -0.95% | -0.99% | 0.41% | 8.64% | 0.26%
C#Cc1cccc(Nc2ncnc3ccc(OCCCCNCCS(C)(=O)=O)cc23)c1 | 3.33% | 3% | 5.51% | -0.65% | -2.02% | 1.45% | 4.94% | 2.64% | 7.73% | 3.32% | 2.74% | -0.45% | -4.44% | 2.15% | 1.98% | 4.84% | 4.44% | 5.11% | 8.02% | 5.17%
c1ccc(Oc2ccc(Nc3ncc(-c4ccccc4)o3)cc2)cc1 | 0.18% | 0.76% | 0.58% | 0.49% | 1.32% | 0.67% | 1.6% | 0.58% | 1.05% | 0.04% | 0.04% | 0.28% | -1.82% | 0.81% | 0.09% | 1.72% | 1.73% | 1.66% | 0.44% | -0.01%
Fc1ccc(-c2ncn(C3CCNCC3)c2-c2ccnc(Oc3ccc4c(c3)OCO4)n2)cc1 | 12.6% | 2.69% | 3.08% | 0.19% | 0.41% | -3.37% | -1.58% | -2.12% | -3.43% | -1.22% | -4.62% | 2.01% | 2.26% | 0% | -0.67% | 29.6% | 31.2% | 2.98% | 5.01% | 3.59%
COc1cc2ncn(-c3cc(OCc4ccccc4C(F)(F)F)c(C(C)=O)s3)c2cc1OC | 0.39% | 0.61% | 1.91% | -0.3% | -1.74% | 2.09% | 4.57% | 1.3% | 1.9% | 4.16% | 1.98% | -1.1% | 1.3% | 1.03% | 0.77% | 3.07% | 2.6% | 4.34% | 2.61% | 0.67%
O=C1NC(=O)C(c2cccc(Cl)c2)=C1Nc1ccc(Cl)c(C(=O)O)c1 | 2.06% | 1.45% | 4.49% | -0.36% | -0.93% | 0.81% | 2.22% | 2.39% | 3.13% | 3.48% | 3.41% | 0.79% | -4.18% | 1.73% | 1.21% | 2.96% | 3.57% | 2.35% | 3.49% | 3.32%
C[C@@H](Oc1cc(-n2cnc3ccc(OC4CCN(C)CC4)cc32)sc1C(N)=O)c1ccccc1Cl | 14.4% | 10.2% | 44.3% | -2.92% | 2.05% | 0.96% | 7.85% | 3.23% | 5.06% | 3.53% | 1.99% | -3.12% | -1.54% | 1.32% | 2.41% | 3.38% | 3.91% | 3.46% | 8.24% | 4.33%
COc1cc(Nc2ncc3c(C)nc(-c4cccc(C(F)(F)F)c4)n3n2)cc(OC)c1OC | 2% | 3.19% | 5.08% | -2% | -3.22% | 1.23% | 5.15% | 6.47% | 9.62% | -0.52% | 1.2% | 0.76% | -1.04% | 1.86% | 2.09% | 4.68% | 5.16% | 2.7% | 15.5% | 1.84%
Cc1nnc(-c2ccc(C)c(-c3ccc(C(=O)NCc4ccc(Cl)cc4)cc3)c2)o1 | 3.22% | 2.75% | 2.68% | 0.34% | 0.46% | 1.36% | 2.22% | 1.43% | 1.86% | 2.85% | 1.9% | -1.39% | -8.11% | 1.41% | 0.78% | 5.02% | 15.7% | 2.82% | 4.92% | 0.14%
